Assay results taken from PubChem BioAssay.

What follows are compounds tested against Torsin-1A-interacting protein 1 (Homo sapiens) (UniProt Q5JTV8) (assay: LAP1 binders from COS7 cell lysate, primary screen, small-molecule microarray, 635/667 nm fluorescence (AID 1116)). Conditions: COS7-hLAP1 lysate binding, 635 nm fluorescence, higher = more signal.
Chain of Torsin-1A-interacting protein 1 (Homo sapiens) (Q5JTV8 whole entry, looked up): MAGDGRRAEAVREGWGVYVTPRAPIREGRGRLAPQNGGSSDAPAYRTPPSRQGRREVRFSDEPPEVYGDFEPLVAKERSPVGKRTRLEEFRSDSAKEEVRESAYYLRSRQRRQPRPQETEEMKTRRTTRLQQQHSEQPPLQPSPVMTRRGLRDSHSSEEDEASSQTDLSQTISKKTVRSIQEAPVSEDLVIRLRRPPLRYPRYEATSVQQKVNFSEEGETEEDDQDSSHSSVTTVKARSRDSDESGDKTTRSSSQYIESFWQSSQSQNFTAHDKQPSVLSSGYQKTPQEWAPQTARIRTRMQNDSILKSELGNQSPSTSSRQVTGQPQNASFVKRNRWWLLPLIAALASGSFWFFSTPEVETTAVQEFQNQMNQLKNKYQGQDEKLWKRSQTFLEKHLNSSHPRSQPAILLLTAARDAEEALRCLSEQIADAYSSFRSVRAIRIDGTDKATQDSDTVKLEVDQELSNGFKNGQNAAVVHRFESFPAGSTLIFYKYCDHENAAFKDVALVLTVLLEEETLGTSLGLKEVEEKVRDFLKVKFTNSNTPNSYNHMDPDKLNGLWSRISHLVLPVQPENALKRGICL

SMILES | composite z-score
COC(=O)[C@H](C)NC(=O)CCC1CC(OC(=O)NCCc2ccc(F)cc2)CC2(CCCC(COC(=O)NCCc3ccc(Cl)cc3)O2)O1 (some centres not stated) | 0.428
C=COC[C@H]1CN2[C@@H](CC[C@@H](C)[C@@H]2c2ccc(Br)cc2)C(=O)O1 | -0.415
CN1C(=O)C2C=CC(C(O)c3ccc(Br)cc3)N(N(c3ccccc3)c3ccccc3)C2C1=O (configuration not stated) | 0.513
COC(=O)[C@H](C)NC(=O)[C@@H](C)CO | 0.924
O=C1[C@H]2[C@H]3[C@H](O)[C@H](O)CC(=NOCc4ccccc4)[C@@H]3CC[C@H]2C(=O)N1Cc1ccccc1 | 0.102
CC(C)[C@@H](OCc1ccccc1)[C@H](C)C=NOC[C@@H](C)[C@H](OCc1ccccc1)C(C)C | 0.0528
CCOC(=O)[C@H](Cc1ccccc1)NC(=O)CCC1CC(OC(=O)NCc2ccc3c(c2)OCO3)CC2(CCCC(COC(=O)NCC3CCCCC3)O2)O1 (some centres not stated) | 0.517
COC(=O)[C@@H]1CC[C@H](C)[C@@H](c2ccc(C)cc2)N1C(=O)c1ccc(C=NOC[C@@H](O)COCc2ccco2)cc1 | -1.63
Cc1cc2c(nc1C)CCCN2CC(O)CN1CCN(C)CC1 (configuration not stated) | 0.395
C=C(CCCC)C(=O)CC[C@@H](OC(C)=O)c1cccc(OCCO)c1 | 2.13
CCOC(=O)[C@H](Cc1ccccc1)NC(=O)CCC1CC(OC(=O)NCc2ccc3c(c2)OCO3)CC2(CCCC(COC(=O)NCC(c3ccccc3)c3ccccc3)O2)O1 (some centres not stated) | 0.313
C#CCCCON=C1C[C@@H](O)[C@@H](O)[C@@H]2[C@@H]3C(=O)N(c4cccc(Oc5ccccc5)c4)C(=O)[C@@H]3CC[C@@H]12 | 0.0847
